# Reference: PubChem BioAssay (Tox21)
# The source made the active and inactive calls. Where a call stands in place of a potency, no number is given. The call rests on the fitted dose curve; in most records, active means well fitted activation curve with a large enough effect in the repeat runs; inconclusive means weak or mixed curves; inactive means flat fitted curve, though single readings scatter.
# Assay: Caspase-3/7 induction in CHO-K1 cells by small molecules, qHTS assay (AID 1346980); further: nearly all actives have a fitted effect of over 15% in size
# Details: CHO-K1 caspase-3/7 induction, Caspase-Glo luminescence, 17 h; series mostly up to 92.4 µM; caspase-3/7 activation: at the top concentration
# From the text: National Center for Advancing Translational Sciences [NCATS]
# NIH Chemical Genomics Center [NCGC]
# U.S. Environmental Protection Agency [EPA]
# National Institutes of Environmental Health Sciences [NIEHS]
# National Toxicology Program [NTP]
# Apoptosis is a process of programmed cell death and plays a central role in the development of multicellular organisms. It is a highly regulated process and induces cell death by activating caspases, which are the members of cysteine aspartic acid-specific protease (caspase) family. Caspases involved in apoptosis are classified by their mechanism of action as initiator caspases (caspase-2, -8, -9 and -10) and executioner caspases (caspase-3, -6, and -7). Inhibition of apoptosis results in number of cancers, autoimmune diseases, inflammatory diseases and viral infection. To identify small molecule compounds that induce apoptosis, a homogeneous, luminescent Caspase-Glo 3/7 assay was used. Wild type CHO-K1 cells were used to screen Tox21 libraries for identifying caspase-3/7 activity inducers.
# CHO-K1 cells were dispensed at 1,500 per well in 5uL of culture medium into white solid bottom 1536-well plates (Corning Life Sciences, Corning, NY) using a Multidrop Combi (Thermo Scientific, Waltham, MA) dispenser. The assay plates were incubated at 37 C and 5% CO2 for 5hr, and then 23nL of compounds dissolved in DMSO and positive control were transferred using a Pintool station (Wako, San Diego, CA). The assay plates were incubated at 37C and 5% CO2 for 17hr. For caspase-3/7 activity read, 4uL of Caspase-Glo 3/7 reagent (Promega Corporation, Madison, WI) was added to each well of the assay plates using Flying Reagent Dispenser (FRD, Aurora Discovery, San Diego, CA) and incubated the assay plates at room temperature for 30min. The luminescence signal was quantified using a ViewLux plate reader (Perkin Elmer, Shelton, CT).
SMILES,Potency,caspase-3/7 activation
ClC/C=C/CCl,inactive,–
Cc1ccc(C(C)(C)C)c(O)c1,–,7.61% (inactive)
O=C(CCCN1CCC(O)(c2ccc(Cl)cc2)CC1)c1ccc(F)cc1,inactive,–
CCCOCCO,inactive,–
CC1(C)O[C@@H]2C[C@H]3[C@@H]4C[C@H](F)C5=CC(=O)C=C[C@]5(C)[C@@]4(F)[C@@H](O)C[C@]3(C)[C@]2(C(=O)CO)O1,inactive,–
c1ccc2ncccc2c1,inactive,–
CCC/C=C/C=O,inactive,–
CCC(Cc1c(I)cc(I)c(N)c1I)C(=O)O (stereo not given),inactive,–
c1ccc2cc3ccccc3cc2c1,inactive,–
CC[C@]12CCCN3CCc4c(n(c5ccccc45)[C@@](O)(C(=O)OC)C1)[C@@H]32,inactive,–
Cc1cccc(Nc2ccccc2C(=O)O)c1C,inactive,–
CCOC(=O)C(C)Oc1ccc(Oc2cnc3cc(Cl)ccc3n2)cc1 (stereo not given),inactive,–
NCCN,inactive,–
CCCN1C=CN(C)C1,inactive,–
Nc1cc(Cl)c(N)c(Cl)c1,inactive,–
c1ccc2c(c1)[nH]c1ccccc12,inactive,–
COc1cc([C@H]2Oc3cc([C@H]4Oc5cc(O)cc(O)c5C(=O)[C@@H]4O)ccc3O[C@@H]2CO)ccc1O,inactive,–
c1ccc2c(c1)ccc1cc3c(ccc4ccccc43)cc12,inactive,–
CCCCCCCC/C=C\CCCCCCCC(=O)O,inactive,–
NCCOCCO,inactive,–

SMILES,Potency,caspase-3/7 activation
CC(C)(C)c1cccc(C(C)(C)C)c1O,inactive,–
Clc1ccc(Sc2cc(Cl)c(Cl)cc2Cl)cc1,inactive,–
O=C(O)CCCC(=O)O,inactive,–
CC(=O)[C@H]1CC[C@H]2[C@@H]3CC=C4C[C@@H](O)CC[C@]4(C)[C@H]3CC[C@]12C,inactive,–
NCCS(=O)(=O)O,inactive,–
C[C@]12C=CC(=O)C=C1CC[C@H]1[C@@H]3C[C@@H](O)[C@](O)(C(=O)CO)[C@@]3(C)C[C@H](O)[C@@]12F,inactive,–
CC/C(=C(/CC)c1ccc(O)cc1)c1ccc(O)cc1,inactive,–
C=C[C@@]1(C)CC(=O)[C@]2(O)[C@@]3(C)[C@@H](O)CCC(C)(C)[C@@H]3[C@H](O)[C@H](OC(C)=O)[C@@]2(C)O1,inactive,–
CC(=O)O[C@]1(C(C)=O)CC[C@H]2[C@@H]3C=C(C)C4=CC(=O)CC[C@]4(C)[C@H]3CC[C@@]21C,inactive,–
COC(=O)c1ccc(C)cc1,inactive,–
[O-]/[N+](=N\O)c1ccccc1,inactive,–
Nc1ccc2c(O)cc(S(=O)(=O)O)cc2c1,inactive,–
CC(C)=CCO,–,-0.623% (inactive)
CC(C)[N+](C)(CCOC(=O)C1c2ccccc2Oc2ccccc21)C(C)C,inactive,–
Nc1ccc(O)c(N)c1,inactive,–
CCO[Si](CCCNC(N)=O)(OCC)OCC,inactive,–
Cc1ccc(S(=O)(=O)O)cc1C,inactive,–
O=C(O)CCCCCCCCCCCC(=O)O,inactive,–
C=CC(C)(O)CCC=C(C)C (stereo not given),inactive,–
C=CCNCC=C,inactive,–
